Measured values as given in the supplement of paper PMC6555819.

What was measured:
Assay in all cases: PBM binding z-score (relative to random genomic background probes); higher = stronger binding; sequences stand for … in GC…GCGATTGACAGCGTAGAATGAAGG
[1] = system: PPARg:RXRa DBDmut IVT, anti-RXR (DBD mutation: RXRa K156A/R161A, NR concentration 270 nM, RXRa partner concentration 90 nM)
Method in brief: (§1)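 Custom Agilent 4×180K protein-binding microarrays carried double-stranded probes, each with a 34-nt variable region. These regions held direct-repeat seeds, single-nucleotide variants, half-site ablations and random human genomic background sequences. Ligand-free nuclear receptor dimers were incubated on the arrays for 1 h, antibodies against each partner (one per run) detected binding, and scanned fluorescence was regression-normalized. Binding z-scores take the random background probes as reference.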

[2] = system: PPARg:RXRa IVT, anti-PPARg (NR concentration 270 nM, RXRa partner concentration 90 nM)
Method in brief: as §1

[3] = system: PPARg DBDmut:RXRa IVT, anti-PPARg (DBD mutation: PPARg1 K132A/R137A, NR concentration 270 nM, RXRa partner concentration 90 nM)
Method in brief: as §1

[4] = system: PPARg DBDmut IVT, anti-PPARg (DBD mutation: PPARg1 K132A/R137A, NR concentration 270 nM)
Method in brief: as §1

[5] = system: PPARg homodimer (NR concentration 180 nM)
Method in brief: as §1

[6] = system: PXR:RXRa (NR concentration 270 nM, RXRa partner concentration 90 nM)
Method in brief: as §1

[7] = system: PXR homodimer (NR concentration 270 nM)
Method in brief: as §1

[8] = system: RARa:RXR (NR concentration 270 nM, RXRa partner concentration 90 nM)
Method in brief: as §1

[9] = system: RARa homodimer (NR concentration 270 nM)
Method in brief: as §1

[10] = system: RARb:RXRa (NR concentration 270 nM, RXRa partner concentration 90 nM)
Method in brief: as §1

| Sequence | PBM binding z-score [1] | PBM binding z-score [2] | PBM binding z-score [3] | PBM binding z-score [4] | PBM binding z-score [5] | PBM binding z-score [6] | PBM binding z-score [7] | PBM binding z-score [8] | PBM binding z-score [9] | PBM binding z-score [10] |
| --- | --- | --- | --- | --- | --- | --- | --- | --- | --- | --- |
| TCTTGTAGATCAAAGGTTCAGAAAGCCGAAGCCT | 1.88 | 1.55 | 0.156 | 0.203 | 0.638 | 0.73 | -0.103 | 1.13 | -0.254 | 0.898 |
| TCTTGAAGATCAAAGGTTAAGAAAGCCGAAGCCT | 1.75 | 1.72 | 0.267 | 0.871 | 1.22 | 2.3 | 0.147 | 3.49 | 0.254 | 2.07 |
| AATACAGGGTCATCGGAGGCCAGAGTACGCACAG | 2.24 | 4.03 | 1.88 | 1.83 | 2.39 | 5.97 | 0.898 | 4.9 | 1.32 | 4.47 |
| CCGACTGGGGCAAAGGTTTCCATACTCAGTACGA | 5.1 | 4.87 | -0.186 | -0.49 | 0.0767 | -0.0306 | -0.339 | 0.0342 | -0.339 | 0.737 |
| CGTCAAAGTTTAACTAAGGTAACGTAAAGCACGC | 0.271 | 1.32 | 0.6 | 1.17 | 0.901 | 1.45 | 0.928 | 1.55 | 0.858 | 2.44 |
| CCTACTGGGCAAAGGTCATTGATCAGTCAAAGCA | 1.24 | 4.2 | -0.384 | -0.183 | 4.15 | 5.26 | 1.18 | 6.18 | 1.65 | 4.49 |
| ACTAGCAGGCGAAGTTTGGGTCACTCAAACAAAG | -0.461 | 0.0553 | -0.763 | -1.05 | -0.0559 | 0.583 | -0.27 | 1.15 | -0.491 | 1.14 |
| TCTCGGAGGACACGAAGGTCACAGCTTTCCAGAG | 1.84 | 2.4 | 0.166 | -0.192 | 2.75 | 3.96 | 2.33 | 3.8 | 0.474 | 3.97 |
| ACTATTAGTTAACTTAGGGCAACCGATACGACGC | 0.0765 | 0.837 | 0.677 | 1.02 | 0.328 | 0.418 | 0.13 | 0.582 | 0.421 | 0.959 |
| ACTAGCAGGCCAAGTTTGGGTCATTCAAACAAAG | 0.974 | 1.1 | -0.68 | -0.939 | 0.745 | 1.08 | -0.0146 | 1.73 | -0.276 | 1.69 |
| TCAGACAGGTGAAGGTAACTCACGTACGCAGTCG | 2.67 | 1.17 | 0.022 | -0.274 | 0.847 | 0.479 | -0.00874 | 0.651 | 0.536 | 1.07 |
| TGTCGGAGGACACGAAAGGTCAGAGCTCGACATC | -0.0424 | 1.74 | 0.729 | -0.228 | 2.53 | 4.04 | 0.82 | 4.12 | 1.52 | 4.31 |
| CCTAGTTCGTCAGGAGGTCACACACCGGATATGA | 1.04 | 2.38 | 0.424 | 0.947 | 5.39 | 5.2 | 2.66 | 5.34 | 2.32 | 3.76 |
| TCTTGTAGATCAACAAGAGGTTAAGAAAGATCGA | 1.35 | 0.865 | 0.785 | 0.787 | -0.0436 | 1.27 | 0.0734 | 1.63 | -0.225 | 0.99 |
| CCTACTGGGCCATCAAGTCATTGATATCAACGTT | 3.82 | 3.91 | -0.107 | 0.228 | 0.653 | -0.138 | -0.334 | 0.32 | 0.00429 | 0.23 |
| CCGAGTAGCTTATGGGGCATTCAGGCAACGGTGA | 0.454 | 0.117 | -1.42 | -1.07 | -0.422 | -0.731 | -0.54 | -0.568 | -0.432 | -0.266 |
| TCTCGTAGATCAACAGGAGGTTAAGAAAGATCGA | 1.41 | 0.00538 | 0.397 | -0.0394 | 0.0333 | 0.901 | -0.13 | 1.21 | 0.12 | 0.48 |
| CAAACTAGGTCAGAGGTCAAAGTCGAGCCAACCA | 8.29 | 8.85 | 2.06 | 4.69 | 5.7 | 6.37 | 2.49 | 8.36 | 2.29 | 5.18 |
| CCGACTGGGGCAGAAAGGTTACCATTCCATCCGG | 1.94 | 1.83 | -1 | -1.28 | 0.284 | 0.744 | -0.202 | 1.33 | 0.0232 | 1.52 |
| AGAACGAGGTTAAGATCAGGGAAACAGAATACAT | 1.95 | 2.16 | 1.47 | 0.398 | 0.757 | 1.27 | 0.776 | 1.89 | 0.576 | 1.91 |
| AGAATGAGGTTATTAAGTTCAGGGAATTGCGGTC | 2.87 | 2.49 | 1.24 | 0.465 | 1.36 | 5.65 | 13.8 | 2.88 | 0.854 | 2.35 |
| CCTACTGAGCCATCAGGTCATTGATATCAACGTT | 1.16 | 1.31 | 0.489 | -0.632 | 2.1 | 2.1 | 1.55 | 2.21 | 1.53 | 1.81 |
| ATCTCTAGGTAAAGATCGTTCAGTGAATGCAAAT | 2.03 | 1.66 | 1.31 | 0.707 | 0.555 | -0.16 | 0.0441 | 0.0862 | 0.49 | -0.0299 |
| CAAACTAGATCACGAAAGGTCAAAGTCGAATGAC | 3.85 | 4.1 | 1.64 | 2.11 | 4.54 | 5.85 | 2.42 | 6.41 | 2.84 | 4.5 |
